Compound activity from PubChem.
Most compounds without a hit are left out; they make up all but 11% or so of the library.
HPGD inh – HPGD (human) dehydrogenase inhibition | Potency, µM, without a hit: at the top dose activity change, negative = inhibition, usual class: inhibitors | 150,000 tested, 4.3% active | AID 894 | purified HPGD, NADH fluorescence kinetic, PGE2 substrate; also: potency is read from the fitted curve at half-maximal effect
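20 nM HPGD preincubated 15 min at room temperature with compound in 50 mM Tris-HCl pH 8, 0.01% Tween 20. Started with 1 mM NAD+ and 30 uM prostaglandin E2; NADH fluorescence (360/450 nm) read 5 times over 30-s intervals, last minus first.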
ALDH1A1 inh – blocks purified human ALDH1A1 activity; 220,000 tested, 7.3% active; Purified ALDH1A1, NADH fluorescence, propionaldehyde substrate; P00352; Potency, µM (titrated, usually from 75.3 µM), for the others: at the top dose activity, negative = inhibition, hits mostly inhibitors;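 also: potency is read from the fitted curve at half-maximal effect; plate controls were no enzyme wells and a reference inhibitor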
Target sequence (P00352 whole entry, looked up): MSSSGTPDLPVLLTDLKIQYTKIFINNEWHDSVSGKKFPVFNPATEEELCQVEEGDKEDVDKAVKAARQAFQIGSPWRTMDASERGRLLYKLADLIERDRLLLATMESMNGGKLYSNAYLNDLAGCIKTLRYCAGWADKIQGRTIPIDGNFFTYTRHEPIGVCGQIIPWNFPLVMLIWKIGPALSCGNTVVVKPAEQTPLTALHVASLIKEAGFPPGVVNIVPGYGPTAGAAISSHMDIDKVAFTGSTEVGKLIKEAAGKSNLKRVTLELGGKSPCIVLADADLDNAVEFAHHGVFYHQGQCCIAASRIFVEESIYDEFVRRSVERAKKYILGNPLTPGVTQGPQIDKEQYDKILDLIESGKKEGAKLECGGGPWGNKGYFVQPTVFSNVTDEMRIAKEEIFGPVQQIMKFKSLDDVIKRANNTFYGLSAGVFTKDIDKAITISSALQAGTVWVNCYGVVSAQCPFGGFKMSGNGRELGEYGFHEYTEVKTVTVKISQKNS
PNC assembly inh – perinucleolar compartment assembly inhibition | PC3M PTB-GFP, PNC prevalence imaging, 16 h; stronger effect = lower value | activity change (PNC), negative = inhibition, % at 10 µM | 140,000 tested, 3.1% active | AID 2417;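 active = readout at or below -70, meaning at least 70% loss of cells showing the perinucleolar compartment, a nuclear body marking cancer cells; inconclusive = readout between -30 and a set limit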;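 also: plate controls were DMSO wells for no effect and camptothecin positive control wells for full effect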
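PC3M cells stably expressing PTB-GFP, 750–1000 cells/well, treated 16 h at 37 °C with compound (23 nl of library stock), in duplicate. After paraformaldehyde fixation and Hoechst stain, imaged at 20x; PNC prevalence scored by image analysis.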
Starred values were filed as active, the others as inactive; ? = inconclusive; nt = no result shown; [ ] = remark or other dose. Unless noted, calls follow the shape of the dose curve; as a rule, active = well fitted inhibition curve with a large enough effect (not every such curve was filed as active); inconclusive = small, poorly fitted or top-dose-only effect, or another doubt; inactive = no such curve, though single readings can be large or run the other way. Unless noted, % is scaled to controls: 0 for no effect and ±100 for the full control effect.

SMILES | HPGD inh | ALDH1A1 inh | PNC assembly inh
CN(/C=C1/C(=O)CNC1=O)CCO | nt | -15% | nt
CC(=O)Nc1ccc(SCC(=O)Nc2cc(C)on2)cc1 | nt | 22µM* | nt
CCNC(=O)CSc1ncnc2sccc12 | -17% | 10% | 9
O=C(Oc1ccccc1)N1CCC2(CC1)CCN(c1ccccc1)CC2 | -6% | ? | nt
COc1cc(SC)ccc1C(=O)NCc1ccc(C)cc1 | 20µM* | ? | 89
CC(=O)Nc1ccc(SCC(=O)Nc2cc(C(C)(C)C)nn2-c2ccccc2)cc1 | -10% | 14% | -115*
Cc1cc(C)cc(NC(=S)N2CCN(c3ncccn3)CC2)c1 | nt | -4% | -24
O=C(O)CCCCCNc1nc2ncn(Cc3ccccc3)c2c(=O)[nH]1 | -13% | ? | ?
CCN(CC)CCN1C(=O)C(=O)/C(=C(/O)c2cnn(-c3ccccc3)c2C)C1c1cccnc1 (centres undefined) | -11% | 0% | 20
Cc1cccc(-n2c(-c3csc(C)c3C)n[nH]c2=S)c1 | 10µM* | -13% | 16
CCN1CCc2c(C#N)c(N3CCOCC3)nc(NCCO)c2C1 | nt | ? | 16
Cc1ccc(-n2c(N)c(C(=O)NCc3ccco3)sc2=S)cc1 | ? | ? | -13
O=C(CSc1nnc(C2COc3ccccc3O2)o1)N1CCN(c2ccccc2)CC1 (centres undefined) | nt | 3% | nt
N#C/C(=N\Nc1ccc(S(=O)(=O)N2CCCCC2)cc1)C(N)=S | -28% | 13µM* | 21
C=CCn1c(C(C)NC(=O)COC)nc2ccccc21 (centres undefined) | 0% | 2% | ?
Cc1ccc(-n2nnnc2SCc2ccccn2)cc1C | -5% | -5% | ?
C=CCc1c(OC)ccc2ccc(=O)oc12 | ? | ? | 35
Cc1cc(C)nc(SCc2ccc(C(=O)N/N=C/c3ccc(C(=O)O)cc3)cc2)n1 | nt | -5% | nt
COCCCn1c(SCc2ccccc2)nc2cc(OC)c(OC)cc2c1=N | -29% | ? | 29
O=C(c1ccc(-n2c(SCc3cccc(F)c3)nc3ccccc3c2=O)cc1)N1CCOCC1 | -13% | 0.32µM* | -25
Cc1ccc(NC(=O)Nc2nc(-c3ccc(C)s3)cs2)cc1 | 1% | 25% | 64
O=C(O)C1CCCN1S(=O)(=O)c1ccc(Br)s1 (stereo not drawn) (tested in a mixture with another compound) | -5% | -9% | 33
CC(C(=O)N1CCCCCC1)c1ccc([N+](=O)[O-])cc1 (centres undefined) | nt | -4% | nt
CC(C)(C)C(=O)NC(=S)Nc1sc2c(c1C#N)CCCCC2 | -22% | 22µM* | 18
COc1ccc(CCc2nc(C)ccc2O)cc1 | ? | -9% | ?
SMILES | HPGD inh | ALDH1A1 inh | PNC assembly inh
CC#CCOCC/C=C1/c2ccccc2C(OC)C1C (centres undefined) | nt | -8%[13.5 µM] | nt
Cn1ccnc1Sc1nc2ccccc2nc1NS(=O)(=O)c1ccccc1 | 22µM* | -3% | 1
O=S(=O)(NCC1CCCO1)c1ccc(S(=O)(=O)N2CCc3ccccc3C2)cc1 (centres undefined) | -4% | 13% | -107*
FC(F)(F)c1ccc(/C=N/N2CCN(Cc3ccccc3)CC2)cc1 | 1% | -1% | ?
CC1CCN(CCCCOc2ccccc2Br)CC1 | 4% | ? | -28
CCNC(=S)N1CCN(CC)CC1 | nt | -11% | nt
O=C1C2C3CCCC3=C3CCCC3C2C(=O)N1c1ccccc1 (centres undefined) | -8% | 25µM* | ?
O=C(CC1Oc2ccc(Cl)cc2NC1=O)NC1CCCCCC1 (centres undefined) | -6% | 2% | -3
Cc1ccccc1NC(=S)NCCc1ccc(S(N)(=O)=O)cc1 | -4% | -6% | 23
CCOC(=O)c1cc(C)n(CCc2ccccc2)c1C | -11% | -13% | -26
COc1cccc(NCc2cc(=O)oc3cc(-c4ccccc4)c(O)cc23)c1 | 0% | 14% | -6
COc1ccc(NS(=O)(=O)c2cccc(C(=O)N/N=C(\C)c3ccncc3)c2)cc1 | -16% | ? | -91*
CC1CCCN(C(=O)c2cccc(S(=O)(=O)Nc3cc(C(F)(F)F)ccc3Cl)c2)C1 (centres undefined) | nt | -9% | 26
O=C(COC(=O)c1ccc(O)cc1)Nc1ccc(Cl)cc1 | nt | 8.9µM* | nt
COc1ccc(N(CC(=O)NCc2ccccc2)C(=O)Cn2nnc(-c3ccccc3F)n2)cc1OC | nt | 8% | nt
CS(=O)(=O)Nc1cccc(-c2nccc(-n3ccnc3)n2)c1 | 18µM* | -5% | nt
COc1ccc(CNc2ncncc2-c2c(C)noc2C)c(OC)c1 | nt | 12% | nt
S=C(Nc1cccnc1)Nc1ccccc1Br | nt | 16% | nt
CC(=O)Nc1nonc1NC(=O)c1ccc(C(C)(C)C)cc1 | -18% | -8% | 17
O=C(N/N=C/c1cn(-c2ccccc2)nc1-c1cc2ccccc2o1)c1cccnc1 | ? | ? | -106*
CNc1ncnc(Sc2nc(N)nc3nc[nH]c23)c1[N+](=O)[O-] | -4% | 21%[13.5 µM] | nt
CCc1c2c(nc3ccc(OC)cc13)OC(CC)C2 (centres undefined) | -13% | -9% | nt
CC1CC(C)CN(C(=O)c2ccccc2Nc2ccc(SC(F)F)cc2)C1 (centres undefined) | -19% | 10% | 48
Cc1ccc(CS(=O)(=O)CCC(=O)NCC2CCCO2)cc1 (centres undefined) | -4% | ? | -84*
O=c1c2c(-c3cccs3)csc2ncn1-n1cccc1 | -22% | ? | 12
SMILES | HPGD inh | ALDH1A1 inh | PNC assembly inh
Cc1ccc(C(=O)NN2C(=O)C3C4c5ccccc5C(c5ccccc54)C3C2=O)cc1 (centres undefined) | -7% | 1% | 79
O=C(Nc1ccccc1)Nc1ccc(Br)c(Cl)c1 | -13% | -3% | ?
Cc1cc(-c2csc(NC(=O)c3ccc(=O)[nH]c3)n2)c(C)n1Cc1ccco1 | nt | 8.9µM* | nt
COc1ccc(CNC(=O)c2coc(=O)c3ccccc23)c(OC)c1 | nt | -11% | nt
CCN(CC)CCN1C(=O)C(=O)/C(=C(/O)c2ccc(F)cc2)C1c1cccnc1 (centres undefined) | -3% | -4% | ?
CCN(CC)c1ccc(C2C(C(=O)OC(C)C)C(=O)CC(C)(O)C2C(=O)OC(C)C)cc1 (centres undefined) | -5% | -1% | -113*
Nn1c(-c2cccc(Br)c2)n[nH]c1=S | -28% | 22µM* | -7
OCCC1CN(Cc2cc3c(cc2Cl)OCO3)CCN1C1CCCCC1 (centres undefined) | nt | -2% | nt
C[C@H](NC(=O)c1nc[nH]c1C(=O)N[C@H](C)c1ccccc1)C(=O)OC(C)(C)C | nt | 6% | nt
O=c1ccc(Oc2nc(N3CCOCC3)nc(N3CCOCC3)n2)nn1-c1ccccc1 | -13% | 1% | 36
COCCNC(=O)c1cccc(Nc2nc(-c3ccccc3)c3cc(Cl)ccc3n2)c1 | 28µM* | -10% | -19
CCc1ccc(OCCOCC(O)CNC2CCCC2)cc1 (centres undefined) | nt | 3% | nt
CSc1cccc(NC(=O)c2nnn(Cc3ccccc3)c2N)c1 | -9% | -9% | -10
Clc1ccc(-c2nnc(-c3ccccc3)o2)c(Cl)c1 | ? | 32µM* | 40
Cc1ncoc1C(=O)N1CCCC(C(=O)c2cccc3ccccc23)C1 (centres undefined) | nt | 0% | nt
Cc1ccc(N2C(=O)CC(Nc3ccccc3)C2=O)cc1 (centres undefined) | -9% | -4% | 40
CN1C(=C2C(=O)OC(C)(C)OC2=O)Sc2ccccc21 | -19% | ? | 32
